Measurements as given in PubChem BioAssay AID686979 (National Center for Advancing Translational Sciences (NCATS), 2013).
The campaign covered roughly 420,000 compounds. About 50,000 (12%) were called active. Not shown: some 26% with an inconclusive outcome. This excerpt belongs to a sample that is enriched for actives. A number with no mark means an inactive call. The call rests on the fitted dose curve; in most records, active means well fitted inhibition curve with a large enough effect; inconclusive means small, poorly fitted or top-dose-only effect; inactive means flat fitted curve, though single readings scatter.

Test: qHTS for Inhibitors of human tyrosyl-DNA phosphodiesterase 1 (TDP1): qHTS in cells in presence of CPT; further: nearly all actives have a fitted effect of over 55% in size
Conditions: chicken DT40 Tdp1-/-;hTDP1 cells + 20 nM CPT, ATP luminescence, 48 h; series mostly up to 46.2 µM; activity change, negative = growth inhibition: at the top concentration
Procedure, shortened: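 Chicken DT40 Tdp1-/- cells stably complemented with human TDP1 were seeded at 400 cells/well in medium containing 20 nM camptothecin, exposed to pin-transferred compounds, and grown at 37 °C for at least 48 hr. Viability was read as ATP luminescence.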
On the % scale 0 is the no-effect control and ±100 the full control effect; potency means the concentration at half of the fitted maximal effect.

Structure (SMILES) | activity change, negative = growth inhibition | Potency
COc1ccc(Cl)cc1-n1c(=S)sc2c(=O)n(-c3ccc(F)cc3)c(SCC(=O)O)nc21 | 0.94% | 
Cc1ccnc(NC(=O)CCC(=O)N(CC(=O)NCc2ccccc2)Cc2ccco2)c1 | 37.5% | 
CCOC(=O)Cn1nnnc1C | 2.09% | 
O=C(COc1ccccc1F)Nc1nc(-c2ccccn2)cs1 |  | 5.17 µM (active)
CCS(=O)(=O)Nc1ccc(C(=O)NCCSc2ccccc2)cc1 | -13.8% | 
O=C(Cc1ccccc1)NNC1CC(=O)N(c2ccc(Br)cc2)C1=O (stereo unspecified) | 1.27% | 
CSc1ccc(S(=O)(=O)N2CCC(C(=O)NCc3ccncc3)CC2)cc1 | 0.718% | 
CC(=O)Nc1ccc(C(=O)CSc2nc3ccc(C)cc3[nH]2)cc1 | -0.86% | 
CC(=O)C1=C(O)C(=O)N(c2ccc(Br)cc2)C1c1ccc([N+](=O)[O-])cc1 (stereo unspecified) | 23.1% | 
O=c1oc2ccccc2cc1-c1cn(-c2ccccc2)c(=S)[nH]1 |  | 2.59 µM (active)
Cc1cc(C)c(NC(=O)CSc2nc3ccncc3[nH]2)c(C)c1 | -28.9% | 
C#CCCOC(=O)N1C2=NC(C(=O)OC)=C(C(=O)OC)[C@@H]3N(C)c4ccc(OC)cc4[C@]23C[C@H]1C(=O)OC | -29.4% | 
CC(C)C(=O)NC(C)c1nnc2n1CCN(Cc1cccc3ncccc13)CC2 (stereo unspecified) | 24.6% [at 9.04 µM] | 
O=C(Nc1cccc(Br)c1)C1CC(=O)N(C2CCCC2)C1 (stereo unspecified) | 0.73% | 
Cc1ccccc1-n1nnnc1SCCCC(=O)c1ccc(F)cc1 | -22.2% | 
COc1cccc(CNC(=O)c2ccc3c(c2)sc2nc(-c4cccc(OC)c4)cn23)c1 |  | 6.51 µM (active)
CCCn1c(N)c(C(=O)CSc2nc3ccccc3c(=O)n2-c2ccc(OC)cc2)c(=O)[nH]c1=O | 1.77% | 
O=[N+]([O-])c1cc2ccccc2nc1-c1ccccc1 | -16% | 
COc1ccccc1OCC(=O)Nc1c2c(nn1-c1ccc(F)cc1)CS(=O)(=O)C2 | -5.24% | 
Cc1ccc(SCc2c(C(=O)N/N=C/C3CC=CCC3)nnn2-c2nonc2N)cc1 (stereo unspecified) | -6.45% | 
CCCCCCCCn1c2c(c(=N)c3c1CCC3)CCCC2 |  | 0.92 µM (active)
COc1ccc(CCn2c(=N)c(C(=O)NCc3ccco3)cc3c(=O)n4cccc(C)c4nc32)cc1 |  | 20.6 µM (active)
CCOC(=O)c1c(S(=O)(=O)N2CCCC(C(=O)NCc3cccc(C)c3)C2)c(C)n(C)c1C (stereo unspecified) | -6.53% | 
O=C(Nc1ccc(N2CCN(C(=O)C3CC3)CC2)cc1)c1cccs1 | 2.26% | 
O=C(NC1CCN(S(=O)(=O)c2ccc(F)cc2)CC1)c1ccccc1 | 22.4% | 
CC(OC(=O)c1ccc(NC(=O)CC#N)cc1)C(=O)Nc1ccc(S(=O)(=O)N2CCCC2)cc1 (stereo unspecified) | -20% | 

Structure (SMILES) | activity change, negative = growth inhibition | Potency
CC1(C)CC(=O)CC2(C1)NCC(c1ccccc1Cl)c1c2[nH]c2ccccc12 (stereo unspecified) |  | 18.4 µM (active)
COc1ccc(/C=N/Nc2nc(-c3ccc(C)cc3)c(C#N)c(=O)[nH]2)cc1 | -1.12% | 
NC(=O)C1CCN(C(=O)COc2ccc3c4c(c(=O)oc3c2)CCC4)CC1 | 2.93% | 
NNC(=O)CSc1nnc(-c2ccccc2)n1-c1ccccc1 | -1.97% | 
COc1cccc(NC(=O)C/C(C)=N/NC(=O)C2CCCCC2)c1 | -21.1% | 
Cc1ccc2c(O)c(Cc3ccccc3)c(=O)[nH]c2n1 | -7.61% | 
CCCCNC(=S)N/N=C1\CCCCc2ccccc21 |  | 23.1 µM (active)
O=C(CNC(=O)c1ccccc1)Oc1ccc([N+](=O)[O-])cc1 | -9.37% | 
CC(C)CN(C(=O)Cn1c(=O)cnc2ccccc21)C1CCS(=O)(=O)C1 (stereo unspecified) | 0.278% | 
c1csc(-c2cn3c(n2)SCC3)c1 | 1.97% | 
Cc1cccc(-n2c(=O)c3c(c4cc(C)ccc4n3C)n(CC(=O)Nc3ccccc3Cl)c2=O)c1 | 0.458% | 
O=C(C1CC(=O)N(C2CCCCC2)C1)N1CCN(c2ccccc2)CC1 (stereo unspecified) | -10.9% | 
Cc1ccc(NC(=O)CSc2nnc3[nH]c(=O)cc(C)n23)cc1Cl | 12.9% | 
Cc1cc(OCc2cc(C(=O)NCc3cc(C(C)C)no3)no2)cc(C)c1Cl | -25.7% | 
O=C(CN1C(=O)NC2(CCCCC2)C1=O)NCCc1c[nH]c2ccccc12 | -15.2% | 
O=C(Cc1ccccc1)NNS(=O)(=O)c1ccc([N+](=O)[O-])cc1 | -20.3% | 
CC(=O)CC(CC(=O)NC1CCCCC1)c1ccccc1 (stereo unspecified) | -7.82% | 
CCOC(=O)c1c(C)[nH]c(CCC(=O)NCCCN2CCN(c3cccc(Cl)c3)CC2)c1C |  | 13 µM (active)
O=[N+]([O-])c1ccc(N2CCN(CC(O)COc3ccccc3)CC2)cc1 (stereo unspecified) |  | 20.6 µM (active)
CCN1C(=O)[C@H]2[C@@H](c3ccc(C(F)(F)F)cc3)N[C@]3(CCCN(Cc4ccc(Br)cc4)C3=O)[C@H]2C1=O |  | 13 µM (active)
COc1cccc(N(CC(=O)N2CCc3ccccc3C2)S(C)(=O)=O)c1 | -6.48% | 
Cc1[nH]c2ccc(C(=O)N3CCN(C)CC3)cc2c1C | 7.95% | 
Cc1nc(=O)c(-c2ccccc2)c(C)n1-c1ccc(Br)cc1 | -15.6% | 
N#Cc1cc([N+](=O)[O-])ccc1NC(=O)COC(=O)c1cnccn1 | -21.5% | 
O=C1NC(CC(=O)N2CCC(n3c(C4CCC4)nc4cccnc43)CC2)c2ccccc21 (stereo unspecified) | -6.43% [at 9.04 µM] | 
